Assay outcomes deposited in PubChem BioAssay by National Center for Advancing Translational Sciences (NCATS).
This is a sample that favours compounds with a hit; in the whole collection about 11% have one here.
FLuc inh – Firefly luciferase inhibition profiling of diverse chemical library using quantitative high-throughput screening; Luciferin 4-monooxygenase (Photinus pyralis), P08659; Potency, µM (doses to about 115 µM), most hits filed as inhibitors; AID 1347043, 2019; purified P. pyralis luciferase, luminescence, biochemical; 76,000 compounds, 2.5% hits; also: % is scaled to controls: 0 for no effect and ±100 for the full control effect; nearly all actives have a fitted effect of over 65% in size
Target sequence (P08659 whole entry, looked up): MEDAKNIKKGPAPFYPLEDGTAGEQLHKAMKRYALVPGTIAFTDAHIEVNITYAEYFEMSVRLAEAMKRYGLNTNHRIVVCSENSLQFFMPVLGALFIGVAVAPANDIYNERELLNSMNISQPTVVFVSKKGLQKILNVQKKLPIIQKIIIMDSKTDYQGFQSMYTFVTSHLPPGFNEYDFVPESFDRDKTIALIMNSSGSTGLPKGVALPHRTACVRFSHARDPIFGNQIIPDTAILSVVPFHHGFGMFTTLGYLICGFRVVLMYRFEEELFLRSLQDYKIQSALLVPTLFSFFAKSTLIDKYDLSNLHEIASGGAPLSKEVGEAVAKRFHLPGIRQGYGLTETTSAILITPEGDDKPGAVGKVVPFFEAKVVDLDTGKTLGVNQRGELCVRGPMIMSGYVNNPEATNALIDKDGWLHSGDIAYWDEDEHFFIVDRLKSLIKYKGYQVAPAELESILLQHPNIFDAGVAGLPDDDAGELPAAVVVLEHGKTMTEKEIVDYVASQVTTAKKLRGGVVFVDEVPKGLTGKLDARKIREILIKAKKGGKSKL
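Cell-free enzyme assay, 10nM P. pyralis luciferase, luciferin and ATP each at 10uM. Inhibition profiled over a 6-point titration, read as luminescence.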
NIH3T3 tox – Cytotoxic Profiling in NIH 3T3 Cell Line of Diverse Libraries Using Quantitative High-Throughput Screening; AID 1345082, 2018; Potency, µM (doses to about 96.7 µM), for the others: top-dose activity change, negative = cytotoxicity, hits mostly inhibitors; 94,000 compounds, 4.3% hits; NIH 3T3 viability, CellTiter-Glo ATP luminescence, 48-72 h; also: % is scaled to controls: 0 for no effect and ±100 for the full control effect; nearly all actives have a fitted effect of over 55% in size
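Cytotoxicity is measured as loss of cellular ATP: NIH 3T3 cells (400/well) are exposed to compound for 48 or 72 hr at 37 °C, then CellTiter-Glo luminescence is imaged after 10 min at room temperature.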
hNpr1 antagonist – Natriuretic polypeptide receptor (hNpr1) antagonism - Primary qHTS | Potency, µM (titrated, usually from 46.3 µM), for inactives: top-dose activity change, negative = inhibition, actives largely listed as inhibitors | 76,000 compounds, 1.6% hits | HEK293 hNpr1 GloSensor cGMP, ANP-stimulated luminescence | Atrial natriuretic peptide receptor 1 (Homo sapiens), P16066; calls by dose curve; also: % is scaled to controls: 0 for no effect and ±100 for the full control effect; nearly all actives have a fitted effect of over 60% in size
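Compound pre-incubated 30 min at room temperature on GloSensor-loaded HEK293 cells stably carrying hNpr1 and the pGS-40F cGMP biosensor. Stimulation uses hNppA at 0.1 nM final; luminescence is taken at baseline and 20 min post-agonist.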
HEK cytotox – Cytotoxic Profiling in HEK 293 Cell Line of Diverse Libraries Using Quantitative High-Throughput Screening | HEK 293 viability, ATP luminescence (CellTiter-Glo), 48-72 h | Potency, µM (top dose mostly 115 µM), without a hit: top-dose activity change, negative = cytotoxicity, usual class: inhibitors | 94,000 compounds, 6.6% hits; also: % is scaled to controls: 0 for no effect and ±100 for the full control effect; nearly all actives have a fitted effect of over 60% in size
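HEK 293 cells seeded at 250 cells/well were exposed to compound for 48 or 72 hr at 37 degree Celsius. Viability taken as ATP content by CellTiter-Glo luminescence.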
NPR1 antag cnf – Natriuretic polypeptide receptor (hNpr1) antagonism - Confirmation. shares compounds with hNpr1 antagonist. 1,400 compounds, 76% hits. HEK293 hNpr1 cGMP GloSensor luminescence, ANP-stimulated. Potency, µM (series often up to 57.6 µM), for the others: at the top dose activity change, negative = inhibition, most hits filed as inhibitors; calls by dose curve; also: nearly all actives have a fitted effect of over 70% in size
Npr2 selectivity – Natriuretic polypeptide receptor (hNpr2) antagonism - Subtype selectivity assay; shares compounds with hNpr1 antagonist; HEK293 hNpr2 GloSensor cGMP luminescence, CNP-stimulated; Potency, µM (titrated, usually from 57.6 µM), for the others: at the top dose activity change, negative = inhibition, actives largely listed as inhibitors; 1,400 compounds, 67% hits; calls by dose curve; also: nearly all actives have a fitted effect of over 70% in size
FLuc counter – Natriuretic polypeptide receptor (hNpr1) antagonism - Confirmation firefly luciferase (FLuc) inhibition counterscreen; shares compounds with hNpr1 antagonist; purified FLuc enzyme, luminescence, Km substrate; Potency, µM (highest dose often 57.6 µM), without a hit: top-dose activity change, negative = inhibition, actives largely listed as inhibitors; 1,400 compounds, 0.7% hits; AID 1347047, 2019; also: 0% is about no effect
GloSensor ctrl – Natriuretic polypeptide receptor (hNpr1) antagonism - Counterscreen GloSensor control cell line; shares compounds with hNpr1 antagonist; HEK293 GloSensor cGMP, SNP-stimulated, luminescence; Potency, µM (doses to about 57.6 µM), for inactives: at the top dose activity change, negative = inhibition, usual class: inhibitors; 1,400 compounds, 69% hits; AID 1347051, 2019; calls by dose curve; also: % is scaled to controls: 0 for no effect and ±100 for the full control effect; nearly all actives have a fitted effect of over 70% in size
* = called active by the depositor; i = inactive; ? = inconclusive; · = no result given; [ ] = another dose, or the depositor's remark. Unless noted, calls follow the shape of the dose curve; as a rule, active = well fitted curve in the direction sought with a large enough effect; inconclusive = small, poorly fitted or top-dose-only effect, or another doubt; inactive = no such curve, though single readings can be large; an effect the other way counts as inactive or inconclusive. Potency is read from the fitted curve at half-maximal effect.

SMILES | FLuc inh | NIH3T3 tox | hNpr1 antagonist | HEK cytotox | NPR1 antag cnf | Npr2 selectivity | FLuc counter | GloSensor ctrl
C[S+](=O)([O-])CCn1ncc2cc(OCC3CCN(c4ncc(F)cn4)CC3)ccc21 | · | · | · | · | 12.5µM* | ? | 3.0%[86.2 µM] | 11.1µM*
Cn1ccc2c(C(=O)NCCC(N)=O)nc(-c3cccc(CO)c3)cc21 | i | ? | 4.1%[70.6 µM] | i | · | · | · | ·
COC1C(=O)N(c2cccc(F)c2)C12CCN(S(=O)(=O)c1c(C)nn(C)c1C)CC2 (stereo not given) | i | -20.8% | -3.2% | ? | · | · | · | ·
COc1cccc(-c2noc(CC3CCN(C(=O)c4ccc(N(C)C)cc4)CC3)n2)c1 | i | -16.8% | 10µM* | ? | 13.7µM* | 15.3µM* | -18.5% | 10.9µM*
COC(=O)c1ccc(NC(=O)c2c(C)oc3ccn(Cc4ccc(F)cc4)c(=O)c23)cc1 | i | 3.3% | -0.8% | -16.8% | · | · | · | ·
Fc1ccc(C2Cn3nnc(-c4nc(C5CCCCC5)no4)c3CO2)cc1 (stereo not given) | i | -25.7% | ? | -9.4% | 12.2µM* | 9.68µM* | -1.0% | -23.7%
COc1cccc(C(=O)NCC2CCCN(Cc3ccccn3)C2)c1OC (stereo not given) | i | -17.0% | -3.1% | -9.8% | · | · | · | ·
COc1cccc(CN2CC[C@H](c3nc4ccccc4[nH]3)C2)c1 | i | -17.9%[138 µM] | 2.5%[70.6 µM] | ? | · | · | · | ·
Cc1cc(C)cc(-c2ccc(CN3CCCC(NC(=O)C4CC4)C3)cc2)c1 (stereo not given) | · | -15.3% | · | -18.3% | · | · | · | ·
COc1cc(-c2cc(C)c3c(OC)ccc(OC)c3n2)cc2c1OCCNC2 | i | 20µM* | ? | ? | ? | ? | -1.5% | 1.8%
O=C(Cc1ccc(F)cc1)N1CCN(C(=O)c2nnn3c2COC(c2ccc(Cl)cc2)C3)CC1 (stereo not given) | i | -25.0% | 12.6µM* | ? | 24.3µM* | ? | -0.9% | 21.7µM*
COc1ccc(C(=O)N2CCCN(c3cc(-c4ccc(F)cc4)[nH]n3)CC2)c(C)c1 | i | ? | 5.62µM* | ? | 10.9µM* | 12.2µM* | -0.1% | 6.85µM*
O=C(CCc1ccccc1)N1CCC(Cc2nc(-c3ccc(F)cc3)no2)CC1 | i | ? | 5.01µM* | 44.7µM* | 6.11µM* | 7.69µM* | 1.2% | 5.44µM*
CN(CCC1CCOCC1)C(=O)c1cc(COc2ccccc2F)[nH]n1 | i | i | 3.5% | 11.1% | · | · | · | ·
Cn1ccc(NC(=O)c2ccc3c(c2)NC(C)(CCCCc2ccccc2)CO3)n1 (stereo not given) | i | 39.8µM* | 10µM* | 44.7µM* | 14µM* | 19.8µM* | 0.8%[86.2 µM] | 12.5µM*
O=C1CCC2(CCN1Cc1ccccc1)CCN(S(=O)(=O)c1cccs1)CC2 | i | ? | ? | ? | ? | -28.5% | -0.1% | ?
O=C(c1ccc(F)c(Cl)c1)N1CCN(C(=O)c2nnn3c2COC(c2ccccc2)C3)CC1 (stereo not given) | i | ? | 12.6µM* | ? | 21.7µM* | 24.3µM* | 1.0% | 21.7µM*
CC(C)n1nc(OC(C)(C)C(=O)NCC2CCOCC2)c2cc(CN3CCOCC3)ccc21 | i | ? | 4.2% | -9.8% | · | · | · | ·
CC(C)NC(=O)c1cc(-c2ccccc2C(F)(F)F)nc2c1cnn2C | · | ? | · | -13.2% | · | · | · | ·
O=C(c1ccco1)N1CCC(N2C(=O)[C@H]3CN(Cc4ccccc4)C[C@H]3C2=O)CC1 | · | -23.6% | · | -27.1% | · | · | · | ·
O=C(c1ccc(Cl)cc1)N1CCC(n2cc(-c3ccncc3)[nH]c2=O)CC1 | · | -24.6% | · | -14.0% | · | · | · | ·
CCOc1ccc(C(=O)N2CCCN(c3cc(-c4ccc(Cl)cc4)[nH]n3)CC2)cc1OCC | i | ? | 11.2µM* | ? | 15.3µM* | 17.2µM* | 5.4% | 15.3µM*
COc1ccccc1CNC(=O)CCC[C@H]1NC[C@@H]2C[C@H]1CN(Cc1ccccc1)C2 | i | -21.8% | 0.6% | -11.6% | · | · | · | ·
COC(=O)[C@H](Cc1ccc(OC)cc1)NC(=O)[C@@H]1CN(C(=O)NC(C)C)CCN1S(C)(=O)=O | i | -6.7% | -1.6% | 3.1% | · | · | · | ·
CC(C)(C)CC(=O)N[C@H]1C[C@@H](Cc2cc(COc3ccccc3)on2)C1(C)C | i | ? | 14.1µM* | ? | 12.5µM* | 15.7µM* | 1.6%[86.2 µM] | 14µM*
SMILES | FLuc inh | NIH3T3 tox | hNpr1 antagonist | HEK cytotox | NPR1 antag cnf | Npr2 selectivity | FLuc counter | GloSensor ctrl
CCC(C)NC(=O)N1CCC2(CC1)CN(Cc1ccc(OC)cc1)C2=O (stereo not given) | · | -19.0% | · | -4.3% | · | · | · | ·
O=C(NC1CCN(c2cc(-c3ccc(F)cc3)[nH]n2)CC1)c1ccc(F)c(Cl)c1 | i | 31.6µM* | ? | ? | 24.3µM* | ? | -2.9% | ?
O=C(c1ccc[nH]1)N1CCC(n2cc(-c3nc(C4CC4)no3)nn2)C1 (stereo not given) | i | -19.5% | -16.4% | -3.2% | · | · | · | ·
COc1ccc(S(=O)(=O)N2CCC3(CC2)CC(N(C)Cc2ccccc2)CCO3)cc1 (stereo not given) | i | ? | 11.2µM* | ? | 27.3µM* | ? | 1.1% | ?
COc1ccc(-n2c(=O)c(C(=O)NCc3ccc4c(c3)OCO4)nc3cccnc32)cc1 | · | -25.9% | · | -12.0% | · | · | · | ·
CNC(=O)CCn1ncc2cc(OCc3ccccc3-c3cccc(O)c3)ccc21 | ? | ? | 11.2µM* | 79.4µM* | 19.8µM* | 17.7µM* | ? | 12.5µM*
